Data taken from PubChem BioAssay AID1159580 (chemical genetic matrix, 2015).
Several values for one entry are separate records, joined by “and”; a condition that tells them apart may be missing. Equal values may be shown once. The campaign covered roughly 5,500 compounds. About 2,000 (36%) were called active. Not shown: some 18% with an inconclusive outcome. Rule as the data show it: active = normalized growth mostly below about 0.91 (no sharp cut-off); inconclusive = no clear call, values can overlap the other calls; inactive = mostly above about 0.92. The list shows a part of the results.

Assay: chemical genetic growth profiling, strain panel (AID 1159580);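 also: tested at 20 µM; growth read once vehicle control cultures reached saturation at 30 °C; 1 = growth at the plate median or of vehicle wells; lower values mean less growth of the strain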
Details: S. cerevisiae deletion strains, growth OD

COc1c(OC)c2occc2c2oc(=O)ccc12
normalized growth (locus YAL021C, strain ccr4, stronger effect = lower value): 0.988 (inactive) | normalized growth (locus YAL026C, strain drs2, stronger effect = lower value): 0.987 (inactive) | normalized growth (locus YAL030W, strain snc1, stronger effect = lower value): 0.99 (inactive) | normalized growth (locus YBL061C, strain skt5, stronger effect = lower value): 0.979 (inactive) | normalized growth (locus YBR009C, strain hhf1, stronger effect = lower value): 0.958 (inactive) | normalized growth (locus YBR021W, strain FUR4, stronger effect = lower value): 1.01 (inactive) | normalized growth (locus YBR023C, strain chs3, stronger effect = lower value): 0.976 (inactive) | normalized growth (locus YBR171W, strain sec66, stronger effect = lower value): 0.973 (inactive) | normalized growth (locus YBR229C, strain ROT2, stronger effect = lower value): 0.967 (inactive) | normalized growth (locus YBR231C, strain swc5, stronger effect = lower value): 0.96 (inactive) | normalized growth (locus YBR279W, strain paf1, stronger effect = lower value): 0.973 (inactive) | normalized growth (locus YCL011C, strain gbp2, stronger effect = lower value): 0.979 (inactive) | normalized growth (locus YCL016C, strain dcc1, stronger effect = lower value): 0.98 (inactive) | normalized growth (locus YCL029C, strain bik1, stronger effect = lower value): 0.983 (inactive) | normalized growth (locus YCL061C, strain MRC1, stronger effect = lower value): 0.978 (inactive) | normalized growth (locus YCL069W, strain vba3, stronger effect = lower value): 0.989 (inactive) | normalized growth (locus YCR088W, strain abp1, stronger effect = lower value): 0.987 (inactive) | normalized growth (locus YDL005C, strain med2, stronger effect = lower value): 0.998 (inactive) | normalized growth (locus YDL035C, strain GPR1, stronger effect = lower value): 0.924 (inactive) | normalized growth (locus YDL040C, strain nat1, stronger effect = lower value): 0.981 (inactive) | normalized growth (locus YDL074C, strain BRE1, stronger effect = lower value): 0.86 (inactive) | normalized growth (locus YDL101C, strain DUN1, stronger effect = lower value): 0.949 (inactive) | normalized growth (locus YDL134C, strain PPH21, stronger effect = lower value): 0.948 (inactive) | normalized growth (locus YDL185W, strain tfp1, stronger effect = lower value): 0.945 (inactive) | normalized growth (locus YDL192W, strain arf1, stronger effect = lower value): 0.866 (active) | normalized growth (locus YDR001C, strain nth1, stronger effect = lower value): 0.973 (inactive) | normalized growth (locus YDR069C, strain doa4, stronger effect = lower value): 1 (inactive) | normalized growth (locus YDR101C, strain arx1, stronger effect = lower value): 0.927 (inactive) | normalized growth (locus YDR137W, strain rgp1, stronger effect = lower value): 0.952 (inactive) | normalized growth (locus YDR159W, strain sac3, stronger effect = lower value): 1.01 (inactive) | normalized growth (locus YDR162C, strain NBP2, stronger effect = lower value): 0.822 (active) | normalized growth (locus YDR195W, strain ref2): 1.14 [resistant] (active) | normalized growth (locus YDR297W, strain sur2, stronger effect = lower value): 0.974 (inactive) | normalized growth (locus YDR318W, strain mcm21, stronger effect = lower value): 0.95 (inactive) | normalized growth (locus YDR334W, strain swr1, stronger effect = lower value): 0.967 (inactive) | normalized growth (locus YDR335W, strain msn5, stronger effect = lower value): 0.978 (inactive) | normalized growth (locus YDR388W, stronger effect = lower value): 0.959 (inactive) | normalized growth (locus YDR392W, strain spt3, stronger effect = lower value): 0.765 (inactive) | normalized growth (locus YDR502C, strain sam2, stronger effect = lower value): 0.918 (active) | normalized growth (locus YEL003W, strain gim4, stronger effect = lower value): 0.982 (inactive) | normalized growth (locus YEL037C, strain rad23, stronger effect = lower value): 0.981 (inactive) | normalized growth (locus YEL061C, strain CIN8 (second series), stronger effect = lower value): 0.984 (inactive) | normalized growth (locus YEL061C, strain CIN8, stronger effect = lower value): 0.963 (inactive) | normalized growth (locus YER015W, strain faa2, stronger effect = lower value): 0.972 (inactive) | normalized growth (locus YER016W, strain bim1, stronger effect = lower value): 0.984 (inactive) | normalized growth (locus YER110C, stronger effect = lower value): 0.949 (inactive) | normalized growth (locus YER111C, strain swi4, stronger effect = lower value): 0.992 (inactive) | normalized growth (locus YER155C, strain BEM2 (second series), stronger effect = lower value): 0.832 (active) | normalized growth (locus YER155C, strain BEM2, stronger effect = lower value): 0.962 (inactive) | normalized growth (locus YER167W, strain BCK2, stronger effect = lower value): 0.97 (inactive) | normalized growth (locus YFR010W, strain ubp6, stronger effect = lower value): 0.98 (inactive) | normalized growth (locus YGL078C, strain dbp3, stronger effect = lower value): 0.979 (inactive) | normalized growth (locus YGL086W, strain mad1, stronger effect = lower value): 0.937 (inactive) | normalized growth (locus YGL167C, strain pmr1, stronger effect = lower value): 0.975 (inactive) | normalized growth (locus YGL173C, strain kem1, stronger effect = lower value): 0.986 (inactive) | normalized growth (locus YGL227W, strain vid30, stronger effect = lower value): 0.994 (inactive) | normalized growth (locus YGL240W, strain doc1, stronger effect = lower value): 0.931 (inactive) | normalized growth (locus YGL248W, strain PDE1, stronger effect = lower value): 0.95 (inactive) | normalized growth (locus YGL253W, strain hxk2, stronger effect = lower value): 0.956 (inactive) | normalized growth (locus YGR078C, strain PAC10, stronger effect = lower value): 0.882 (inactive) | normalized growth (locus YGR135W, strain pre9, stronger effect = lower value): 0.881 (active) | normalized growth (locus YGR252W, strain gcn5, stronger effect = lower value): 0.802 (inactive) | normalized growth (locus YHR013C, strain ard1, stronger effect = lower value): 1.01 (inactive) | normalized growth (locus YHR027C, strain rpn1, stronger effect = lower value): 0.984 (inactive) | normalized growth (locus YHR030C, strain SLT2, stronger effect = lower value): 0.945 (inactive) and 0.955 (inactive) | normalized growth (locus YHR079C, strain IRE1 (second series), stronger effect = lower value): 0.977 (inactive) | normalized growth (locus YHR079C, strain IRE1, stronger effect = lower value): 0.944 (inactive) | normalized growth (locus YHR094C, strain hxt1, stronger effect = lower value): 0.985 (inactive) | normalized growth (locus YHR129C, strain ARP1, stronger effect = lower value): 0.959 (inactive) | normalized growth (locus YHR142W, strain chs7, stronger effect = lower value): 0.904 (inactive) | normalized growth (locus YHR200W, strain rpn10, stronger effect = lower value): 0.923 (inactive) | normalized growth (locus YIL066C, strain RNR3, stronger effect = lower value): 0.88 (inactive) | normalized growth (locus YIL073C, strain SPO22, stronger effect = lower value): 0.955 (inactive) | normalized growth (locus YIL125W, strain kgd1, stronger effect = lower value): 0.979 (inactive) | normalized growth (locus YIR030C, strain dcg1, stronger effect = lower value): 0.962 (inactive) | normalized growth (locus YJL092W, strain hpr5, stronger effect = lower value): 0.972 (inactive) | normalized growth (locus YJL095W, strain BCK1 (second series), stronger effect = lower value): 0.974 (inactive) | normalized growth (locus YJL095W, strain BCK1, stronger effect = lower value): 0.785 (active) and 0.957 (inactive) | normalized growth (locus YJL115W, strain asf1, stronger effect = lower value): 0.984 (inactive) | normalized growth (locus YJL129C, strain trk1, stronger effect = lower value): 0.993 (inactive) | normalized growth (locus YJL134W, strain LCB3, stronger effect = lower value): 0.967 (inactive) | normalized growth (locus YJL154C, strain vps35, stronger effect = lower value): 0.987 (inactive) | normalized growth (locus YJL164C, strain tpk1, stronger effect = lower value): 0.966 (inactive) | normalized growth (locus YJL166W, strain qcr8, stronger effect = lower value): 0.945 (inactive) | normalized growth (locus YJL168C, strain set2, stronger effect = lower value): 0.977 (inactive) | normalized growth (locus YJL187C, strain SWE1 (second series), stronger effect = lower value): 0.947 (inactive) | normalized growth (locus YJL187C, strain SWE1, stronger effect = lower value): 0.973 (inactive) | normalized growth (locus YJR043C, strain POL32, stronger effect = lower value): 0.887 (inactive)
